Source: PubChem BioAssay
HepG2 viability – qHTS for Inhibitors of TGF-b: Cytotox Counterscreen | HepG2 CAGA-GFP viability, ATP luminescence, 18 h | Potency, µM (series often up to 46.1 µM), usual class: cytotoxic | actives 0.76% (n = 410,000) | AID 588856, 2011
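HepG2 CAGA-GFP cells (1000/well, DMEM with 1% FBS) received compound, then TGF-beta at 500 pg/mL final, and were incubated 18 hours at 37 degrees C. Viability was read by CellTiter-Glo luminescence. Media-only wells were set as complete cell-killing and DMSO as no toxicity.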
TGFb SMAD3 inh – qHTS for Inhibitors of TGF-b | HepG2 CAGA-GFP TGF-b/SMAD3 reporter, GFP fluorescence, 18 h; TGF-beta stimulated, 500 pg/mL final | Potency, µM (highest dose often 46.1 µM), hits mostly inhibitors | actives 1.2% (n = 410,000) | AID 588855, 2011; note: nearly all actives have a fitted effect of over 65% in size
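Inhibition was scored as loss of TGF-beta-induced (500 pg/mL final, 18 hours, 37 degrees C) GFP in HEPG2 cells carrying a CAGA-GFP reporter, in DMEM with 1% FBS. Well GFP was summed per cell; Activity was normalised to unstimulated and stimulated DMSO wells, then concentration-response fitting.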
ATXN viability – Viability Counterscreen for Primary qHTS for Inhibitors of ATXN expression; S2 cells (HEK-293 line with an ATXN2-luciferase reporter) viability, CellTiter-Fluor protease fluorescence, 24 h; Potency, µM (doses to about 56.7 µM), usual class: cytotoxic; actives 0.49% (n = 400,000); note: nearly all actives have a fitted effect of over 40% in size
ATXN2 expr inh – Primary qHTS for Inhibitors of ATXN expression. HEK-293 ATXN2-luciferase reporter, luminescence, 24 h. Potency, µM (highest dose often 57 µM), usual class: inhibitors. actives 0.72% (n = 360,000). AID 1745845, 2022; note: nearly all actives have a fitted effect of over 55% in size
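ATXN2-luciferase reporter cells (luciferase flanked by upstream and downstream ATXN2 gene portions) were treated 24 h at 37 °C with compounds at up to 57 uM. SteadyGlo luminescence gave expression; GF-AFC fluorescence gave viability.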
D3 ag – qHTS of D3 Dopamine Receptor Agonist: qHTS. actives 0.58% (n = 410,000). max activation, %. D(3) dopamine receptor (Homo sapiens), P35462. D3R DiscoveRx beta-arrestin cells, luminescence, 90 min; in the data active = max activation above about 30%
Target sequence (P35462 whole entry, looked up): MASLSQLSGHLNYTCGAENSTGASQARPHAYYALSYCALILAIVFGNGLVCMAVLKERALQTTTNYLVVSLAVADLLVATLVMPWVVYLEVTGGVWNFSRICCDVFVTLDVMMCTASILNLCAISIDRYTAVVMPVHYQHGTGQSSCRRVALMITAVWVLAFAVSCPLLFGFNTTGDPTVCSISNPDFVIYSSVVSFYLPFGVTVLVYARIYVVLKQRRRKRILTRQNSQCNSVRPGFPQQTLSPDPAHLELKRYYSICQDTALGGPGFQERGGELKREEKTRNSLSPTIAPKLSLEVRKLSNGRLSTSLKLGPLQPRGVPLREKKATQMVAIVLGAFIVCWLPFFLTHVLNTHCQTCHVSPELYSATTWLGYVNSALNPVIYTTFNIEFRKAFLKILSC
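Cells at 1500/well, incubated overnight, then treated with pinned compounds (dopamine as control) for 90 min at 37 degrees C. DiscoveRx reagent added for 30 - 60 minutes at room temperature; luminescence read.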
D3 antag – qHTS of D3 Dopamine Receptor Antagonist: qHTS. D(3) dopamine receptor (Homo sapiens), P35462. D3R cells, DiscoveRx beta-arrestin luminescence, antagonist mode; stronger effect = lower value. max response, negative = inhibition, %. actives 2.5% (n = 360,000). AID 652054, 2013; in the data active = max response below about -50%; inconclusive = no clear call, values can overlap the other calls
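Cells plated overnight at 1500 cells/well, then exposed to library compounds with dopamine controls for 90 minutes at 37 degrees C. DiscoveRx reagent added for 30–60 minutes at room temperature; luminescence read, quantitative HTS format.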
Of the large screens only hits and unclear results are named; the others gave an inactive call. Hits are enriched below; roughly 4.7% of the tested compounds scored in any of these assays. Unless noted, calls come from the whole dose curve; as a rule, active = well fitted curve in the direction sought with a large enough effect; inconclusive = small, poorly fitted or top-dose-only effect, or another doubt; inactive = no such curve, though single readings can be large; an effect the other way counts as inactive or inconclusive.

COC(=O)C1=C(C)N(Cc2ccc(C)cc2)C(=O)/C1=C\c1cc(OC)c(OC)c(OC)c1	HepG2 viability 16µM, TGFb SMAD3 inh inconclusive
COc1cccc(C=Nc2ccccc2C(=O)Nc2nccs2)c1OC	D3 antag -74
CN(C)C(CNC(=O)c1cccc(S(=O)(=O)N2CCN(c3ccccc3)CC2)c1)c1ccccc1 (stereo unspecified)	D3 antag -71
C=CCN=c1scc(C)n1/N=C/c1ccc(O)c(O)c1	ATXN viability inconclusive, D3 ag 31 (no result: ATXN2 expr inh)
Cc1ccc(OCC(O)CNC2CCCC2)c(C)c1 (stereo unspecified)	ATXN viability inconclusive (no result: ATXN2 expr inh)
C=CCNc1nc(NCC=C)nc(N2CCN(C(c3ccc(F)cc3)c3ccc(F)cc3)CC2)n1	none (no result: HepG2 viability, TGFb SMAD3 inh, D3 ag, D3 antag)
O=C(O)c1ccc2nc(-c3cc4cccc(O)c4oc3=O)[nH]c2c1	HepG2 viability 8.91µM (no result: TGFb SMAD3 inh, ATXN viability, ATXN2 expr inh, D3 antag)
COc1ccccc1CNC(=O)N1CCN(S(=O)(=O)c2ccccc2)CC1	D3 ag 30
O=C(c1ccc(=O)oc1)N1CCCc2ccccc21	D3 antag -63.3
O=C(Nc1ccc(Cl)c([N+](=O)[O-])c1)c1ccc(NCCCN2CCOCC2)c([N+](=O)[O-])c1	ATXN viability inconclusive, ATXN2 expr inh 32µM
COC(=O)c1ccccc1C(=O)N1CCc2c(cnc(C)c2CNC(=O)c2ccccc2F)C1	none (no result: HepG2 viability, TGFb SMAD3 inh, ATXN2 expr inh, D3 ag, D3 antag)
COc1ccc(C(=O)C(CCCCC(CN(C)C)C(=O)c2ccc(OC)cc2)CN(C)C)cc1 (stereo unspecified)	D3 antag inconclusive (no result: ATXN viability)
COc1cc2c3nnc(-c4ccc(F)cc4)c-3cn(Cc3ccc(C)cc3)c2cc1OC	HepG2 viability 11.2µM, ATXN2 expr inh 17.8µM
COc1ccccc1C1CN(CCNC(=O)c2cscn2)Cc2ccccc2O1 (stereo unspecified)	none (no result: HepG2 viability, TGFb SMAD3 inh, ATXN2 expr inh, D3 ag, D3 antag)
O=C(O)CCc1ccc2ccccc2c1	none (no result: ATXN viability, ATXN2 expr inh, D3 ag, D3 antag)
COc1ccc(OC)c(CCNC(=O)c2cc3c(-c4ccccc4F)nn(C)c3s2)c1	TGFb SMAD3 inh inconclusive, ATXN viability inconclusive, ATXN2 expr inh 25µM (no result: D3 antag)
CC1=C(SCc2ccccc2)C(=O)c2ccccc2C1=O	HepG2 viability 12.6µM, TGFb SMAD3 inh 7.94µM, ATXN viability inconclusive, ATXN2 expr inh inconclusive, D3 antag -89.4
CC1(C)CC(=O)C=C(C#CC2(O)CCCCC2)C1	HepG2 viability 10µM, TGFb SMAD3 inh inconclusive, ATXN viability 15.8µM, ATXN2 expr inh inconclusive
Cc1ccc(/C=C2\C(=O)ON=C2c2ccccc2)o1	none
COc1cccc(C2(CC(=O)N3CCC(c4nc5ccccc5o4)CC3)CC(=O)N(C)C2=O)c1 (stereo unspecified)	none (no result: HepG2 viability, TGFb SMAD3 inh, ATXN2 expr inh, D3 ag, D3 antag)
CC(C)NC(=O)CN1CCN(c2ncccn2)CC1	D3 antag -54.3
COc1ccc(CN2C(=O)CSCC2=O)cc1OC	none (no result: ATXN2 expr inh)
CNc1c(Cl)cc(/C=C2\C=Cc3ccccc32)cc1Cl	none (no result: ATXN viability, ATXN2 expr inh, D3 ag, D3 antag)
CCOC(=O)c1ccc(N2C(=O)c3[nH]nc(-c4ccc(OC)cc4)c3C2c2cccc(O)c2)cc1 (stereo unspecified)	HepG2 viability 10µM, TGFb SMAD3 inh 16µM, ATXN2 expr inh inconclusive (no result: ATXN viability, D3 antag)
O=C(COc1ccc(/C=N/NC(=O)c2cc3ccccc3o2)cc1Br)Nc1ccccc1	TGFb SMAD3 inh 3.55µM, ATXN viability 10µM, ATXN2 expr inh inconclusive
Clc1cc(Br)ccc1OCCOCCN1CCCC1	D3 antag -81.1
Brc1ccccc1-c1nc2c3ccccc3ncn2n1	none
COc1ccc(C(=O)NN(C)c2nc(-c3ccccc3)nnc2C(F)(F)F)cc1	none
Cc1ccc(S(=O)(=O)N2CCN(CCNC(=O)C(=O)Nc3ccc(F)cc3)CC2)cc1	D3 ag 32
O=C(NCc1nnc2n1CCN(Cc1ccc(C(F)(F)F)cc1)CC2)c1ccccn1	none (no result: HepG2 viability, TGFb SMAD3 inh, ATXN2 expr inh, D3 ag, D3 antag)
COC(=O)c1ccc(NC(=O)COc2ccccc2C(=O)Nc2ccccc2)cc1	none (no result: ATXN viability, ATXN2 expr inh, D3 ag, D3 antag)
CC(=O)Nc1nc(-c2ccc3c(c2)CC(C)N3C(=O)C2CC2)c(C)s1 (stereo unspecified)	none
COc1ccc(C(=O)C2CCN(CC(=O)NCc3ccccc3)CC2)cc1	D3 antag -52
CC(C)(C)c1cc(C(=O)N/N=C/c2cc3c(cc2Br)OCO3)n[nH]1	D3 antag -88.3
Cc1ccccc1CNC(=O)C1CCCN(c2nnc(C)c3c(C)n(-c4ccccc4)nc23)C1 (stereo unspecified)	ATXN viability 32µM, ATXN2 expr inh 20µM
COc1coc(C(O)CN)cc1=O (stereo unspecified)	none
Cc1ccccc1NC(=S)N(CCN1CCCCCC1)Cc1cccs1	D3 antag inconclusive
O=C(Nc1nccs1)c1ccccc1N=Cc1ccccc1	none
CCc1ccccc1NS(=O)(=O)c1ccc2c(c1)NC(=O)CC(=O)N2	none
CCCNC(=O)COC(=O)c1cccnc1Nc1ccccc1F	none
Cc1ccc(OCC(=O)Nc2ccc(C(=O)OCc3cc(=O)n4ccsc4n3)cc2)cc1C	TGFb SMAD3 inh inconclusive, ATXN viability inconclusive (no result: D3 antag)
Cc1cc(N(CCO)CCO)ccc1N=Nc1cc(F)ccc1F	ATXN viability inconclusive, D3 antag -74
CNCCCOc1ccc(C)cc1Br	D3 antag -53
Cc1onc(-c2ccccc2)c1C(=O)OCCOc1ccc([N+](=O)[O-])cc1[N+](=O)[O-]	TGFb SMAD3 inh 14µM
CC(=O)N(C)C1(c2ccccc2)CCN(CCC[C@]2(c3ccc(Cl)c(Cl)c3)CCCN(C(=O)c3ccccc3)C2)CC1	ATXN2 expr inh 22µM (no result: HepG2 viability, TGFb SMAD3 inh, ATXN viability, D3 ag, D3 antag)
Cc1ccc(CC(=O)Nc2c(C(=O)N3CCN(c4ccccc4)CC3)oc3ccccc23)cc1	TGFb SMAD3 inh inconclusive (no result: ATXN viability, ATXN2 expr inh, D3 antag)
O=C(CCCCCNC(=O)N1CCn2c1nc1ccccc12)N[C@@H](C(=O)O)c1ccccc1	none
CCc1cccc(CC)c1NC1=NS(=O)(=O)c2ccccc21	none (no result: D3 antag)
CN1C(=O)C(C)(C)c2cc(S(=O)(=O)N3CCCC3C(=O)Nc3ccc(F)cc3)ccc21 (stereo unspecified)	none (no result: ATXN viability, ATXN2 expr inh, D3 antag)
